# Activity calls are given as the source filed them.
# Tests used:
# [1] = binders of probe aFSTL3 on microarray, primary screen, stem cell growth factor project, biochemical, small-molecule microarray, fluorescence 635/667 (AID 1064); conditions: higher = more signal;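 further: measures binding of the biotinylated anti-FSTL3 antibody to printed compounds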
# [2] = binders from COS7 lysate, DM2A8 probe, primary screen, torsin A project, cell lysate, small-molecule microarray, fluorescence 635/667 (AID 1065); conditions: higher = more signal, COS7 lysate expressing mutant human TOR1A
# [3] = binders of probe aFGF2 on microarray, primary screen, stem cell growth factor project, biochemical, small-molecule microarray, fluorescence 635/667 (AID 1067); conditions: higher = more signal;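 further: measures binding of biotinylated aFGF2 protein to printed compounds on slides; z-score merges feature fluorescence and signal-to-noise across triplicate slides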
# [4] = binders of probe aFGF10 on microarray, primary screen, stem cell growth factor project, biochemical, small-molecule microarray, fluorescence 635/667 (AID 1071); conditions: higher = more signal;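 further: score merges 667 nm spot intensity and signal to noise from triplicate slides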
# [5] = biological target: Neurogenic locus notch homolog protein 2 (Homo sapiens) (UniProt Q04721); experiment: Notch2 binders on small-molecule microarrays, primary screen, biochemical, small-molecule microarray, 635 nm fluorescence, stem cell growth factors (AID 1073); conditions: Notch2 binding, higher = more signal
# [6] = biological target: Pro-neuregulin-1, membrane-bound isoform (Homo sapiens) (UniProt Q02297); experiment: NRG1 binders on small-molecule microarrays, primary screen, psychiatric disease protein project, biochemical, small-molecule microarray, fluorescence 635/667 (AID 1075); conditions: NRG1 binding, 635 nm fluorescence, higher = more signal;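 further: score combines 667 nm spot fluorescence with signal to noise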
# [7] = test system: Neuregulin-1 EGF-like domain; experiment: binders of neuregulin-1 EGF-like domain, primary screen, biochemical, small-molecule microarray, 635 nm fluorescence (AID 1081); conditions: small-molecule microarray binding, higher = more signal;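 further: binding of the protein to compounds printed on small-molecule microarray slides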
# [8] = FRG1 promoter luciferase signal modulators, primary screen, FRG1 inhibition for FSHD, cell-based, C2C12 myotubes, firefly/Renilla luciferase, luminescence (AID 1084); conditions: higher = more signal, called active from +8 up or from −8 down
# [9] = binders of probe aFST on microarray, primary screen, stem cell growth factor project, biochemical, small-molecule microarray, fluorescence 635/667 (AID 1086); conditions: higher = more signal;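 further: score merges 667 nm fluorescence with signal-to-noise of each printed compound spot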
# [10] = binders of probe aHhip on microarray, primary screen, stem cell growth factor project, biochemical, small-molecule microarray, fluorescence 635/667 (AID 1087); conditions: higher = more signal;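 further: score merges spot fluorescence at 667nm with spot signal to noise ratio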
# Sequence of Pro-neuregulin-1, membrane-bound isoform (Homo sapiens) (Q02297 whole entry, looked up, the tested form may be a part, canonical isoform): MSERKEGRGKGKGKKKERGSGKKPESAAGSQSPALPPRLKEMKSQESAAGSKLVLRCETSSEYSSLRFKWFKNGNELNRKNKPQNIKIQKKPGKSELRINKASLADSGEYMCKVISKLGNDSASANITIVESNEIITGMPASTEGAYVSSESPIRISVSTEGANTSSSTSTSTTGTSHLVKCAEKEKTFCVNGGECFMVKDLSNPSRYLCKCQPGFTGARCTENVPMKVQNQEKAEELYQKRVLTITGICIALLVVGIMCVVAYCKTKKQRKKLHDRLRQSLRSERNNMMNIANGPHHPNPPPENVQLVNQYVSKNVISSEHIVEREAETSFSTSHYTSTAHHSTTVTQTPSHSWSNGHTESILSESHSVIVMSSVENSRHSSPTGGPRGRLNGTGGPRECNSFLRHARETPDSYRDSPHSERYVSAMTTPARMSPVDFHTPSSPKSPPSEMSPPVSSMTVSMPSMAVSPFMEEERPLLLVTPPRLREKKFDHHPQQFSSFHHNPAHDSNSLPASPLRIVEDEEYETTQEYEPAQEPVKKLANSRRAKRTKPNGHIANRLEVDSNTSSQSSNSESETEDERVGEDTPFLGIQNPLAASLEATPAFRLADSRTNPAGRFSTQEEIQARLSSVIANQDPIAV
# Sequence of Neurogenic locus notch homolog protein 2 (Homo sapiens) (Q04721 whole entry, looked up, canonical isoform): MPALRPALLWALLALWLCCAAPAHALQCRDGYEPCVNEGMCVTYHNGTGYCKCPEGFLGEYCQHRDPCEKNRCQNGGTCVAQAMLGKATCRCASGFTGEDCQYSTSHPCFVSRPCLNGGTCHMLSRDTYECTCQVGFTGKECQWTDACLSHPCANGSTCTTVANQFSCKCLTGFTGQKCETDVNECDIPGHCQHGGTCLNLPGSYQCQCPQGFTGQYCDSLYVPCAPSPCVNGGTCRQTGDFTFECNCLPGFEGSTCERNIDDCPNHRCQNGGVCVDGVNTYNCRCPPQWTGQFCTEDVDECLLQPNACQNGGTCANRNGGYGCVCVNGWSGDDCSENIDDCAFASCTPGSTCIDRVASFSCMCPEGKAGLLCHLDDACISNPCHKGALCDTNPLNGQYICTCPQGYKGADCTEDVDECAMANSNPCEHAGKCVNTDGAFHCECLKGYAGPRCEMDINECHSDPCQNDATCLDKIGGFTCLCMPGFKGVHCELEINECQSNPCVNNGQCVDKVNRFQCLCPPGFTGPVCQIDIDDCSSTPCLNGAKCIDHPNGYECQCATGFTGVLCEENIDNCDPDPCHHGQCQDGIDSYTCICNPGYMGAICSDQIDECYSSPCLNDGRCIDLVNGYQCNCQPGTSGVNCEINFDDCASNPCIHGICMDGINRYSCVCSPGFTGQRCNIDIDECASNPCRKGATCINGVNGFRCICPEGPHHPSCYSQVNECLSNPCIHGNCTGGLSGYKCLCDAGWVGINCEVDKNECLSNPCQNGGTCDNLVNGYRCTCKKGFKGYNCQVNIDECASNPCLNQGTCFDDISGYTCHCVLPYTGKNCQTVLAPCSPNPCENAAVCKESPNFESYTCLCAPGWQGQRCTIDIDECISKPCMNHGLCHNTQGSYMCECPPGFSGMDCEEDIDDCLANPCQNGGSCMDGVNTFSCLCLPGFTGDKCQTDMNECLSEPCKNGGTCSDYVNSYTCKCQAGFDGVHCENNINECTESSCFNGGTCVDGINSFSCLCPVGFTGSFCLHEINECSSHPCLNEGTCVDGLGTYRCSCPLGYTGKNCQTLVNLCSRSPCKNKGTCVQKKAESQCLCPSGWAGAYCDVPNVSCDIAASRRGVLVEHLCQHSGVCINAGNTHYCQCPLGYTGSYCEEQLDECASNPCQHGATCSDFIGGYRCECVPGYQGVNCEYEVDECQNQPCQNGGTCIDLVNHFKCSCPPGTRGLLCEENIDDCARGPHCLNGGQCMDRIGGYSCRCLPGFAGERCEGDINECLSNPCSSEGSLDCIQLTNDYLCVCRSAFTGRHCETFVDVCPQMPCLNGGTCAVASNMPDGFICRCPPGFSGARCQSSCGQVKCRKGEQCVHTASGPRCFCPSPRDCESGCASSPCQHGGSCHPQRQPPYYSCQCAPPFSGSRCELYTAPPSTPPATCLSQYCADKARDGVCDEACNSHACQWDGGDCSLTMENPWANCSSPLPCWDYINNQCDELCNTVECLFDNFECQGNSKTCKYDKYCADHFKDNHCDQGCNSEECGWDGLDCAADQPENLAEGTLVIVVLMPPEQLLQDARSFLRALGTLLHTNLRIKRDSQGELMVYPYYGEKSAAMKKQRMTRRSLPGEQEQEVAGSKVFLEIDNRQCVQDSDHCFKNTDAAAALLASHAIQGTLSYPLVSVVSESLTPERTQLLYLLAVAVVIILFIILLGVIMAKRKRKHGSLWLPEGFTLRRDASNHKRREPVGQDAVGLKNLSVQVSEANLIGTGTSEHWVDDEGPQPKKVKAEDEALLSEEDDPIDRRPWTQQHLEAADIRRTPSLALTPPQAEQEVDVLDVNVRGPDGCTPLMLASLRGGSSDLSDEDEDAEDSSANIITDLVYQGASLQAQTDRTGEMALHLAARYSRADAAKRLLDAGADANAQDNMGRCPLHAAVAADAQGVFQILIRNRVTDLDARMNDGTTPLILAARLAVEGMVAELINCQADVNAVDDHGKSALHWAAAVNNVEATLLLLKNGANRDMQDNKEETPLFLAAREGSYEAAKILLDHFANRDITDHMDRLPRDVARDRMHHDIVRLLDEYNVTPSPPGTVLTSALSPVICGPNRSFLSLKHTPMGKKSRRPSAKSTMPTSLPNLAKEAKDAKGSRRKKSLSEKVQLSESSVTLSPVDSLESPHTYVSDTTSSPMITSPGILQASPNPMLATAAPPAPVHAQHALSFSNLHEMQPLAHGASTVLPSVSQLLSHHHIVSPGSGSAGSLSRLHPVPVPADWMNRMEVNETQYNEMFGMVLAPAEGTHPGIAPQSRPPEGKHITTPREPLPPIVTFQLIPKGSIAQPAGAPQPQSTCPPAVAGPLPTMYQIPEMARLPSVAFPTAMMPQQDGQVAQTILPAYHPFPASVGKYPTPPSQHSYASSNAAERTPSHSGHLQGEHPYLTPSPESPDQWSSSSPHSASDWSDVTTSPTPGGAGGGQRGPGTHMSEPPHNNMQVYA
smiles,measurement,setting,value
Cc1ccc(S[C@]2(C(=O)NCCCN(C)C)CC(=O)N(Cc3cc(C(F)(F)F)cc(C(F)(F)F)c3)[C@@H]2c2ccc(CO)cc2I)cc1,composite z-score,[1],0.746
same,composite z-score,[2],0.0752
same,composite z-score,[3],-0.0894
same,composite z-score,[4],-0.21
same,composite z-score,[5],-1.21
same,composite z-score,[6],2.07
same,composite z-score,[7],0.634
same,z-score,[8],0.452 (inactive)
same,composite z-score,[9],-0.191
same,composite z-score,[10],-0.0994
[N-]=[N+]=NCc1ccccc1[C@@H]1OC(c2ccc(OCCCO)cc2)=N[C@]1(Cc1ccccc1)C(N)=O,composite z-score,[1],0.0286
same,composite z-score,[2],-0.187
same,composite z-score,[3],0.0062
same,composite z-score,[4],0.98
same,composite z-score,[5],1.6
same,composite z-score,[6],1.99
same,composite z-score,[7],1.29
same,z-score,[8],2.02 (inactive)
same,composite z-score,[9],1.35
same,composite z-score,[10],-0.249
C[N+](C)(C)CCCCCCNC(=O)[C@@H]1C[C@@H]2C(=O)N[C@@H](Cc3ccccc3)C(=O)N2[C@@H]1c1cccc(OCCO)c1,composite z-score,[1],-0.0274
same,composite z-score,[2],0.673
same,composite z-score,[3],-0.0969
same,composite z-score,[4],0.44
same,composite z-score,[5],-0.165
same,composite z-score,[6],1.2
same,composite z-score,[7],1.34
same,z-score,[8],1.5 (inactive)
same,composite z-score,[9],0.143
same,composite z-score,[10],0.236
O=C1N(Cc2ccccc2)c2ccccc2[C@@H]2OC(c3ccc(OCCCO)cc3)=N[C@]12CCS(=O)(=O)c1ccccc1,composite z-score,[1],0.625
same,composite z-score,[2],0.206
same,composite z-score,[3],0.0111
same,composite z-score,[4],-0.23
same,composite z-score,[5],0.888
same,composite z-score,[6],1.03
same,composite z-score,[7],1.28
same,z-score,[8],-2.27 (inactive)
same,composite z-score,[9],1.15
same,composite z-score,[10],-0.253
N#Cc1ccc(NN2C(C(O)C(c3ccccc3)c3ccccc3)C=CC3C(=O)N(c4ccccc4)C(=O)C32)cc1 (stereo not given),composite z-score,[1],0.223
same,composite z-score,[2],0.135
same,composite z-score,[3],-0.0462
same,composite z-score,[4],0.952
same,composite z-score,[5],1.65
same,composite z-score,[6],1.77
same,composite z-score,[7],1.15
same,z-score,[8],-0.621 (inactive)
same,composite z-score,[9],1.93
same,composite z-score,[10],0.0585
COc1ccc(C(=O)Nc2ccc(CN3C(=O)[C@]4(O[C@H](CCO)[C@@H]([Si](C)(C)c5ccc(OC)cc5)[C@@H]4C)c4ccccc43)cc2)cc1,composite z-score,[1],-0.329
same,composite z-score,[2],0.0876
same,composite z-score,[3],-0.087
same,composite z-score,[4],0.245
same,composite z-score,[5],0.561
same,composite z-score,[6],0.77
same,composite z-score,[7],0.836
same,z-score,[8],-4.05 (inactive)
same,composite z-score,[9],0.305
same,composite z-score,[10],0.432
COC(=O)[C@@]1(Cc2ccc(OC)cc2)[C@H]2c3cc(C(=O)N4CCCC4)n(Cc4ccc(C)c(F)c4F)c3C[C@H]2CN1C(=O)c1ccccc1,composite z-score,[1],0.77
same,composite z-score,[2],-0.5
same,composite z-score,[3],0.176
same,composite z-score,[4],0.78
same,composite z-score,[5],1.77
same,composite z-score,[6],1.65
same,composite z-score,[7],1.31
same,z-score,[8],0.352 (inactive)
same,composite z-score,[9],1.78
same,composite z-score,[10],2.12
CNS(=O)(=O)c1ccc(C)cc1,composite z-score,[1],-0.366
same,composite z-score,[2],0.182
same,composite z-score,[3],-0.14
same,composite z-score,[4],0.248
same,composite z-score,[5],0.192
same,composite z-score,[6],-0.0687
same,composite z-score,[7],0.314
same,z-score,[8],-0.443 (inactive)
same,composite z-score,[9],0.209
same,composite z-score,[10],-0.0346
CC1(C)[C@@H]2CC(C(O)C3C=CC4C(=O)N(Cc5ccccc5)C(=O)C4N3n3cnnc3)=C[C@H]1C2 (stereo not given in full),composite z-score,[1],-0.0224
same,composite z-score,[2],0.839
same,composite z-score,[3],0.0119
same,composite z-score,[4],0.959
same,composite z-score,[5],1.33
same,composite z-score,[6],1.56
same,composite z-score,[7],1.39
same,z-score,[8],0.349 (inactive)
same,composite z-score,[9],1.06
same,composite z-score,[10],0.0053
O=C1c2ccccc2[C@](Cc2ccccc2I)(C(=O)NCCN2CCOCC2)[C@H](c2ccc(CO)cc2)N1Cc1ccccc1Cl,composite z-score,[1],0.118
same,composite z-score,[2],0.469
same,composite z-score,[3],0.07
same,composite z-score,[4],0.915
same,composite z-score,[5],1.13
same,composite z-score,[6],1.24
same,composite z-score,[7],1.29
same,z-score,[8],-1.96 (inactive)
same,composite z-score,[9],0.511
same,composite z-score,[10],0.0274
O=C(NC1CC1)[C@@H]1c2ccccc2C(=O)N(Cc2ccccc2Cl)[C@H]1c1ccc(CO)cc1,composite z-score,[1],-0.255
same,composite z-score,[2],0.256
same,composite z-score,[3],-0.104
same,composite z-score,[4],0.486
same,composite z-score,[5],0.532
same,composite z-score,[6],0.93
same,composite z-score,[7],1.32
same,z-score,[8],-2.22 (inactive)
same,composite z-score,[9],0.882
same,composite z-score,[10],-0.15
O=C1O[C@H](c2ccccc2)[C@H](c2ccccc2)N2[C@H]1[C@@H](C(=O)N1CCCCCCC1)[C@]1(C(=O)Nc3ccc(C#CC4=CCCCC4)cc31)[C@H]2c1ccc(OCCO)cc1,composite z-score,[1],3.55
same,composite z-score,[2],2.01
same,composite z-score,[3],0.917
same,composite z-score,[4],0.965
same,composite z-score,[5],1.6
same,composite z-score,[6],2.38
same,composite z-score,[7],1.3
same,z-score,[8],0.677 (inactive)
same,composite z-score,[9],3.36
same,composite z-score,[10],3.42
C=CCN1C(=O)[C@@]2(Cc3ccccc31)N=C(c1ccc(OCCCO)cc1)O[C@H]2c1ccccc1,composite z-score,[1],1.12
same,composite z-score,[2],0.282
same,composite z-score,[3],0.0085
same,composite z-score,[4],-0.112
same,composite z-score,[5],1.01
same,composite z-score,[6],1.24
same,composite z-score,[7],1.23
same,z-score,[8],-2.07 (inactive)
same,composite z-score,[9],0.83
same,composite z-score,[10],-0.144
C=C(/C(=C/C[C@H](OC(C)=O)c1ccccc1OCCO)c1cnc2ccccc2c1)C(C)C,composite z-score,[1],0.168
same,composite z-score,[2],0.126
same,composite z-score,[3],-0.0419
same,composite z-score,[4],0.324
same,composite z-score,[5],0.775
same,composite z-score,[6],0.586
same,composite z-score,[7],0.87
same,z-score,[8],-0.607 (inactive)
same,composite z-score,[9],0.0254
same,composite z-score,[10],0.0274
COCCOC(=O)N1C(=O)[C@@]2(c3cc(C#CCC(C(=O)OC)C(=O)OC)ccc31)[C@H](C(=O)N1CCN(c3ncccn3)CC1)[C@H]1C(=O)O[C@H](c3ccccc3)[C@H](c3ccccc3)N1[C@@H]2c1ccccc1OCCO,composite z-score,[1],-0.486
same,composite z-score,[2],0.51
same,composite z-score,[3],0.0247
same,composite z-score,[4],0.86
same,composite z-score,[5],1.32
same,composite z-score,[6],0.841
same,composite z-score,[7],1.27
same,z-score,[8],0.131 (inactive)
same,composite z-score,[9],0.495
same,composite z-score,[10],-0.0346
